# Source: PubChem BioAssay (National Center for Advancing Translational Sciences (NCATS))
# TDP1 cell CPT: DT40-hTDP1 cell growth loss with CPT; chicken DT40 Tdp1-/-;hTDP1 cells + 20 nM CPT, ATP luminescence, 48 h; Potency, µM (highest dose often 46.2 µM), without a hit: top-dose activity change, negative = growth inhibition, most hits filed as inhibitors; hit rate 12% among 420,000; also: % is scaled to controls: 0 for no effect and ±100 for the full control effect; nearly all actives have a fitted effect of over 55% in size
#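 Cell growth measured by CellTiter-Glo luminescence after a minimum 48 h, 37 C compound exposure with 20 nM CPT in Tdp1-knockout DT40 cells stably expressing hTDP1, seeded 400/well; qHTS titration format.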
# ClpP mod: qHTS Assay for Activators of ClpP; hit rate 1.9% among 340,000; Potency, µM (series often up to 57.5 µM), without a hit: at the highest dose activity change, negative = active; purified B. subtilis ClpP, FRET peptide cleavage, 20 min; active = well fitted falling curve with a large enough effect; inconclusive = small, poorly fitted or top-dose-only effect; inactive = no such curve, though single readings can be large or run the other way; also: the source files actives as falling curves though it sought activators and does not explain the sign; nearly all actives have a fitted effect of over 65% in size
# Target sequence (P80244 whole entry, looked up): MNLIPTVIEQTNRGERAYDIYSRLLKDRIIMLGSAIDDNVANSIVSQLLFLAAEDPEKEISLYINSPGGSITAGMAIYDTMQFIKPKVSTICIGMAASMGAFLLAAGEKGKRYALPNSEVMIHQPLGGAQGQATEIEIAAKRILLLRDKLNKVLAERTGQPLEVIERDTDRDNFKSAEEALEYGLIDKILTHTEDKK
#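 FRET quenching reversal measured ClpP activation: 10 microg/mL B. subtilis ClpP at pH 8 with the FRET-FV decapeptide, read at 430 nm after 320 nm excitation. The 20-min minus 0-min signal was scaled between DMSO/no-enzyme wells and ADEP (5.8 microM final).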
# DT40 TDP1 no CPT: qHTS for Inhibitors of human tyrosyl-DNA phosphodiesterase 1 (TDP1): qHTS in cells in absence of CPT; DT40 Tdp1-/- hTDP1 cells, no CPT, ATP luminescence, 48 h; Potency, µM (top dose mostly 46.2 µM), inactives show at the top dose activity change, negative = growth inhibition, actives largely listed as inhibitors; hit rate 15% among 420,000; also: % is scaled to controls: 0 for no effect and ±100 for the full control effect; nearly all actives have a fitted effect of over 55% in size
#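 Luminescent ATP content (CellTiter-Glo) served as the growth readout. Knockout chicken DT40 cells expressing human TDP1 were exposed to compounds without camptothecin for a minimum 48 hr at 37 °C.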
# TDP1 block: inhibitors of human tyrosyl-DNA phosphodiesterase TDP1. hit rate 0.28% among 350,000. recombinant TDP1, AlphaScreen DNA substrate cleavage. Potency, µM (top dose mostly 130 µM), for inactives: at the top dose activity change, negative = inhibition, most hits filed as inhibitors. Q9NUW8. AID 485290; also: % is scaled to controls: 0 for no effect and ±100 for the full control effect; nearly all actives have a fitted effect of over 40% in size
#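 Signal: AlphaScreen proximity between streptavidin donor and anti-FITC acceptor beads on intact substrate. Reaction: Tdp1 1 nM, substrate 15 nM final, 5 min RT after 15 min compound preincubation.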
# Starred values were filed as active, the others as inactive; ? = inconclusive; . = no result shown; [ ] = dose if it differs, or a comment. Sampled rows, rich in hits. Any-hit rate of the full collection: about 17%. Unless noted, calls follow the shape of the dose curve; as a rule, active = well fitted curve in the direction sought with a large enough effect; inconclusive = small, poorly fitted or top-dose-only effect, or another doubt; inactive = no such curve, though single readings can be large; an effect the other way counts as inactive or inconclusive. Potency is read from the fitted curve at half-maximal effect.
SMILES,TDP1 cell CPT,ClpP mod,DT40 TDP1 no CPT,TDP1 block
COc1ccc(/C=N/Nc2nc3ccccc3c(=O)n2-c2ccccc2)cc1OC,?,-3.3%,?,2.3%
O=C(Nc1ccccc1N1CCCCC1)C1CCN(C(=O)c2ccc(Cl)cc2)CC1,23.1µM*,0.7%,?,2.2%
Cc1ccc(C)c(NC(=O)CN2CCSc3ccc(S(=O)(=O)N4CCCC4)cc32)c1,.,4.3%,.,5.3%
CCOC(=O)c1c(C)[nH]c(C)c1S(=O)(=O)NCC(=O)NCc1ccc(C)cc1,-9.7%,2.3%,-11.5%,5.3%
COc1ccc(N(CC(=O)NCCSc2ccccn2)S(=O)(=O)c2ccccc2)c(OC)c1,?,.,20.6µM*,.
Cc1ccc(-n2ncc3c(NCCCN(C)C)ncnc32)cc1Cl,?,4.2%,?,0.0%
CN1C(=O)/C(=C/c2ccccc2Cl)Sc2ccc(C(=O)N3CCCC3)cc21,?,-3.1%,25.9µM*,5.0%
COC(=O)C(C)N(C(=O)c1cccc2ccccc12)c1c(C)cccc1C (centres undefined),?,1.4%,16.4µM*,5.9%
O=C(NC1CCCCC1)N1CCNCC1,7.5%,-2.2%,-11.2%,.
N=c1ncn(Cc2ccccc2)c2nc(SCCOc3ccccc3)[nH]c12,-11.3%,-3.8%,-21.9%,5.5%
CCC(C(=O)NCCc1ccc(Cl)cc1)n1ccc2cc(S(=O)(=O)N3CCCCC3)ccc21 (centres undefined),13µM*,-4.7%,?,5.6%
CC[C@]1(c2cccc(C)c2)C(=O)N(C(=O)OC)N1C(=O)OC,5.17µM*,1.5%,13µM*,.
CCCc1nc2ccc(C(=O)OC)cn2c1Cc1ccccc1,?,-15.8%,29.1µM*,.
Cc1ccccc1-n1nnnc1SCC(=O)c1c(N)n(C2CC2)c(=O)[nH]c1=O,?,-1.0%,?,-4.1%
Cc1ccc(Cl)cc1NC(=O)CSc1nc2ccccc2c2nc(-c3ccccc3)nn12,-15.3%,-3.2%,-2.8%,1.5%
O=C(c1ccco1)N1CCN(C(=O)c2cnn3c2NC(c2cccs2)CC3C(F)(F)F)CC1 (centres undefined),-12.0%,-1.8%,-25.5%,1.1%
O=C(Nc1ccccc1)Nc1ccc(C(=O)N2CCCC2)cc1,20.6µM*,.,11.6µM*,2.6%
Cc1ccn2c(Nc3ccccc3)c(-c3ccccn3)nc2c1,4.61µM*,.,2.59µM*,9.9%
O=C(CN1CCC(C(O)(c2ccccc2)c2ccccc2)CC1)Nc1ccccc1,20.6µM*,-0.8%,16.4µM*,5.9%
Cc1ccn(C(=O)c2cc3c(C)nn(-c4ccccc4)c3s2)n1,5.7%,3.55µM*,-0.1%,1.0%
O=C(Nc1nc2n(n1)C(c1ccc(F)cc1)C=C(c1ccccc1)N2)c1cccc([N+](=O)[O-])c1 (centres undefined),18.4µM*,-2.2%,10.3µM*,11.4%
O=C1CCCN2N=C(SCC(=O)Nc3cccc(F)c3)SC2=N1,20.6µM*,.,13µM*,1.6%[0.0935 µM]
Cn1cccc1C(=O)NNC(=O)COc1ccccc1Cl,10.5%,0.0%,12.7%,2.8%
Cc1nn2c(N)c(C#N)cnc2c1-c1ccc(Cl)cc1,-7.6%,-4.4%,-10.8%,7.9%
COc1ccc2c(C)c(CC(=O)N3C[C@H]4C[C@@H](C3)c3cccc(=O)n3C4)c(=O)oc2c1OC,-11.3%,4.7%,-10.0%,.
SMILES,TDP1 cell CPT,ClpP mod,DT40 TDP1 no CPT,TDP1 block
COc1ccccc1N1CCN(c2ccc3cc(S(=O)(=O)N4CCCCC4)ccc3n2)CC1,13µM*,3.9%,7.31µM*,4.5%
Cc1ccc(NC(=S)NCc2ccccc2)cc1[N+](=O)[O-],?,-4.1%,?,-1.4%
CCCN(Cc1nc2cc(Cl)ccc2c(=O)[nH]1)C(=O)c1ccc(S(=O)(=O)N2CCCC2)cc1,?,-2.0%,20.6µM*,1.5%[56.1 µM]
CC(=O)Nc1ccccc1OCC(=O)NC1CCCCC1C (centres undefined),-14.8%,-1.4%,-12.2%,0.1%[56.1 µM]
O=C(c1ccc(Cl)c(S(=O)(=O)N2CCCC2)c1)N1CCN(c2ccccc2)CC1,18.4µM*,.,?,5.5%
COc1ccc(N2CC(NC(=O)N3CCc4ccccc43)CC2=O)cc1OC (centres undefined),-9.0%,.,0.1%,3.7%
O=C(CNC(=O)c1ccc(-c2ccccc2)cc1)OC(C(=O)Nc1cc(C(F)(F)F)ccc1Cl)c1ccccc1 (centres undefined),.,.,.,1.0%
